# Reference: PubChem BioAssay (Tox21)
# Where “and” joins values, the source holds several entries; their conditions need not be identical. Identical values can stand only once. Values without a mark were called inactive. Records with an inconclusive call do not appear. A call without a number means that no potency is given here. Calls of active or inactive are those of the source. Unless noted, the call rests on the fitted dose curve; in most records, active means well fitted curve in the direction sought with a large enough effect in the repeat runs; inconclusive means weak or mixed curves; inactive means no such curve, though single readings can be large; an effect the other way counts as inactive or inconclusive.
# Assays:
# [1] = qHTS assay to identify small molecule agonists of the hypoxia (HIF-1) signaling pathway - cell viability counter screen (AID 1224844; calls by dose curve; further: nearly all actives have a fitted effect of over 50% in size)
# Procedure, shortened: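 ME-180 HRE-bla cells, 2,000/well, 0.5% dialyzed FBS; 5 hr settle, 17 hr compound at 37C/5% CO2; CCF4-AM reporter read first, then CellTiter-Glo luminescence after 30 min RT.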
# [2] = qHTS assay to identify small molecule agonists of H2AX (AID 1224845; active means well fitted activation curve with a large enough effect in the signal ratio in the repeat runs, not every such curve was filed as active; the % refers to the signal ratio)
# Procedure, shortened: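 Wild-type CHO-K1 cells plated overnight, then exposed 3 hr at 37C to compounds at 15 concentrations (0.76% DMSO). Lysed, then HTRF anti-pH2AX(S139)-cryptate/anti-H2AX-d2 detection after 24 hr at room temperature; emissions 665 and 620 nm.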
# [3] = qHTS assay to identify small molecule agonists of the hypoxia (HIF-1) signaling pathway (AID 1224846; active means well fitted activation curve with a large enough effect in the signal ratio in the repeat runs, not every such curve was filed as active; the % refers to the signal ratio)
# Procedure, shortened: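 Cell line: CellSensor HRE-bla ME-180; 2,000 cells/well; 0.5% dialyzed FBS; 5 h preincubation; DMSO compound pin transfer; 17 h, 37C, 5% CO2; CCF4-AM added; bla FRET signal scored for activation.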
# [4] = qHTS assay to identify small molecule agonists of H2AX - cell viability counter screen (AID 1224847; calls by dose curve; further: top concentration of the series differs between compounds; nearly all actives have a fitted effect of over 30% in size)
# Procedure, shortened: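 CHO-K1 cells plated overnight at 37C, then exposed 3 h at 37C to compounds at 15 concentrations (0.76% DMSO final). Viability by CellTiter-Glo luminescence after 30 min at room temperature.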
# [5] = qHTS RealTime-Glo MT Cell Viability Assay in HepG2 cells - 24 hour (AID 1224867); further: nearly all actives have a fitted effect of over 50% in size
# Procedure, shortened: (§1)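 qHTS, HepG2, 600 cells/well, RealTime-Glo (NanoLuc + prosubstrate) added with cells; 5 h preincubation; DMSO compound addition; 37 C; luminescence at 0/8/16/24/32/40 h.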
# [6] = qHTS RealTime-Glo MT Cell Viability Assay in HEK293 cells - 32 hour (AID 1224868); further: top concentration of the series differs between compounds; nearly all actives have a fitted effect of over 50% in size
# Procedure, shortened: (§2)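 Assay medium contained NanoLuc luciferase plus cell-permeant prosubstrate, added with HEK293 cells at 600 cells/well. After 5 h at 37 C/5% CO2 compounds were added; plates stayed at 37 C for 40 h with serial luminescence reads.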
# [7] = A CellTox Green Cytotoxicity Assay to monitor cytotoxicity in HEK293 cells - 0 hour (AID 1224869); further: nearly all actives have a fitted effect of over 50% in size
# Procedure, shortened: (§3)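 Nonlytic real-time cytotoxicity: HEK293 + CellTox Green reagent plated, 5 h preincubation, pintool compound addition (23 nL in DMSO), 37 C for 40 h, fluorescence measured at successive time points.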
# [8] = A CellTox Green Cytotoxicity Assay to monitor cytotoxicity in HEK293 cells - 40 hour (AID 1224871); further: nearly all actives have a fitted effect of over 45% in size; further: potency means the concentration at half of the fitted maximal effect
# Procedure, shortened: as §3
# [9] = qHTS RealTime-Glo MT Cell Viability Assay in HEK293 cells - 16 hour (AID 1224872)
# Procedure, shortened: as §2
# [10] = qHTS RealTime-Glo MT Cell Viability Assay in HepG2 cells - 8 hour (AID 1224873); further: nearly all actives have a fitted effect of over 55% in size
# Procedure, shortened: (§4)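 HepG2 cells mixed with RealTime-Glo MT reagents (NanoLuc plus cell-permeant prosubstrate) were seeded at 600 cells/well, incubated 5 h at 37 C/5% CO2, then pinned with compounds in DMSO; nonlytic luminescence tracked viability during 40 h treatment.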
# [11] = qHTS RealTime-Glo MT Cell Viability Assay in HEK293 cells - 40 hour (AID 1224874); settings: RealTime-Glo luminescence; max response: hits give low values; further: nearly all actives have a fitted effect of over 50% in size
# Procedure, shortened: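 Cells were seeded together with NanoLuc luciferase and a prosubstrate that viable cells reduce to a luciferase substrate. After a 5 h incubation at 37 C/5% CO2, compounds were added and luminescence was measured repeatedly during 40 h of treatment.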
# [12] = A CellTox Green Cytotoxicity Assay to monitor cytotoxicity in HEK293 cells - 24 hour (AID 1224875); further: series mostly up to about 77 µM; nearly all actives have a fitted effect of over 45% in size
# Procedure, shortened: as §3
# [13] = A CellTox Green Cytotoxicity Assay to monitor cytotoxicity in HepG2 cells - 16 hour (AID 1224876); further: nearly all actives have a fitted effect of over 45% in size
# Procedure, shortened: (§5)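 Read-out is fluorescence of a cyanine dye excluded from live cells that stains DNA of dead HepG2 cells, with signal proportional to cytotoxicity. Plates were read at 0, 8, 16, 24, 32 and 40 h after compound addition.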
# [14] = qHTS RealTime-Glo MT Cell Viability Assay in HepG2 cells - 32 hour (AID 1224877); further: nearly all actives have a fitted effect of over 55% in size
# Procedure, shortened: as §1
# [15] = A CellTox Green Cytotoxicity Assay to monitor cytotoxicity in HepG2 cells - 24 hour (AID 1224878); further: nearly all actives have a fitted effect of over 45% in size
# Procedure, shortened: as §5
# [16] = A CellTox Green Cytotoxicity Assay to monitor cytotoxicity in HepG2 cells - 40 hour (AID 1224879); further: nearly all actives have a fitted effect of over 40% in size
# Procedure, shortened: as §5
# [17] = qHTS assay to identify small molecule antagonists of the estrogen related receptor (ERR) signaling pathway from Tox21 library (AID 1224848); further: nearly all actives have a fitted effect of over 50% in size
# Procedure, shortened: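 Screening used an ERR reporter line supplied by NTP, exposed for 18 h at 37 C to library compounds delivered in DMSO. Signal was luciferase luminescence developed with ONE-Glo at room temperature for 30 min.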
# [18] = qHTS assay to identify small molecule agonists of the estrogen related receptor (ERR) signaling pathway from Tox21 library (AID 1224849; calls by dose curve; further: nearly all actives have a fitted effect of over 15% in size)
# Procedure, shortened: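 ERR cells, 6 h pre-incubation 37 C/5% CO2; cpd in DMSO pinned; 18 h 37 C; ONE-Glo added, 30 min RT; luminescence read. Agonist mode, qHTS.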
# [19] = target: Thyrotropin receptor (Homo sapiens) (UniProt P16473); assay: qHTS assay to identify small molecule agonists of the thyroid stimulating hormone receptor (TSHR) signaling pathway (AID 1224843; calls by dose curve; further: nearly all actives have a fitted effect of over 45% in size)
# Sequence of Thyrotropin receptor (Homo sapiens) (P16473 whole entry, looked up): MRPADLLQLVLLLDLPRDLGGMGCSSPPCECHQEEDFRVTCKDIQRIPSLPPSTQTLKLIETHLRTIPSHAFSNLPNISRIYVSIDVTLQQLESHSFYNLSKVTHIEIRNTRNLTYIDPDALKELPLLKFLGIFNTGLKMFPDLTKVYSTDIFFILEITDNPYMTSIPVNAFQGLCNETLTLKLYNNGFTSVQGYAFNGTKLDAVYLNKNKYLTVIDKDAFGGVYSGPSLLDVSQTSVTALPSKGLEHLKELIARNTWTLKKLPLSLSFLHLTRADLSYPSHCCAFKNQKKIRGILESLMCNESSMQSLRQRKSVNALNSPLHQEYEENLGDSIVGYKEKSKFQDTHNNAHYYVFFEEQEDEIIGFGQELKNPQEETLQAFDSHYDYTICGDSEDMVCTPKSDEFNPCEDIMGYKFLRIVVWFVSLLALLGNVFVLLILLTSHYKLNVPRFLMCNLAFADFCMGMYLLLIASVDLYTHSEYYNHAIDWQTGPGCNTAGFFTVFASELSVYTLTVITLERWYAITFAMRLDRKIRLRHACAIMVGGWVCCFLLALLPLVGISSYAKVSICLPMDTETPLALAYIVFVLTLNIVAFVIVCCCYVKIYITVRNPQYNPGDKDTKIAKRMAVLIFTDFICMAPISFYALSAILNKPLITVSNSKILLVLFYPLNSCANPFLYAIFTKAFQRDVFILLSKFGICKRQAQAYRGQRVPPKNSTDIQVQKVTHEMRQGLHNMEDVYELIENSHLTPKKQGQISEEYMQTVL
# Procedure, shortened: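 Cell line HEK293 with TSHR; density 800/well. Exposure 30 min RT. Readout HTRF cAMP (cAMP-d2/anti-cAMP-cryptate), 1 h RT before reading.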
# [20] = qHTS RealTime-Glo MT Cell Viability Assay in HepG2 cells - 40 hour (AID 1224870); further: nearly all actives have a fitted effect of over 50% in size
# Procedure, shortened: as §4
SMILES,outcome [1],outcome [2],outcome [3],outcome [4],Potency [5],Potency [6],outcome [7],Potency [8],Potency [9],Potency [10],max response [11],Potency [12],outcome [13],outcome [14],Potency [15],Potency [16],outcome [17],outcome [18],outcome [19],outcome [20]
CC(C)OP(=O)(CP(=O)(OC(C)C)OC(C)C)OC(C)C,inactive,inactive,inactive,inactive,inactive,inactive,inactive,inactive,inactive,inactive,4.3% and 0.573%,inactive,inactive,inactive,inactive,inactive,–,–,–,–
O=S(=O)(O)c1ccc(N=Nc2c(O)ccc3cc(S(=O)(=O)O)ccc23)cc1,inactive,–,inactive,–,–,inactive,inactive,inactive,–,inactive,-20%,inactive,inactive,–,inactive,inactive,inactive,inactive,–,–
CC(=O)Oc1ccc(C)cc1,inactive,inactive,inactive,inactive,inactive,inactive,inactive,inactive,inactive,inactive,7.12% and 1.96%,inactive,inactive,inactive,inactive,inactive,–,–,–,–
CCOCCOCCOCCO,inactive,inactive,inactive,–,inactive,inactive,inactive,inactive,inactive,inactive,3.42% and 9.26%,inactive,inactive,inactive,inactive,inactive,–,–,inactive,inactive
CC(C)OC(=O)COc1ccc(Cl)cc1Cl,inactive,inactive,inactive,inactive,inactive,inactive,inactive,inactive,inactive,inactive,8.21% and -2.23%,inactive,inactive,inactive,inactive,inactive,–,–,–,–
CC(C)(C)c1cc(Cc2cc(C(C)(C)C)c(O)c(C(C)(C)C)c2)cc(C(C)(C)C)c1O,inactive,inactive,inactive,–,inactive,inactive,inactive,inactive,inactive,inactive,3.98% and -14.3%,inactive,inactive,inactive,inactive,inactive,–,–,inactive,inactive
COc1cc(OC)c(C(=O)CCCN2CCCC2)c(OC)c1,inactive,inactive,–,–,inactive,inactive,inactive,inactive,inactive,inactive,-11.2% and -1.98%,inactive,inactive,inactive,inactive,inactive,–,–,inactive,inactive
COc1ccc([N+](=O)[O-])cc1N,inactive,inactive,inactive,–,inactive,inactive,inactive,inactive,inactive,inactive,-5.95% and 0.4%,inactive,inactive,inactive,inactive,inactive,–,–,–,inactive
CN(C)CCOC(=O)COc1ccc(Cl)cc1,inactive,inactive,–,–,inactive,inactive,inactive,inactive,inactive,inactive,-6.44% and 0.203%,inactive,inactive,inactive,inactive,inactive,inactive,inactive,inactive,inactive
CCCCCCCC=O,inactive,inactive,inactive,inactive,inactive,inactive,inactive,inactive,inactive,inactive,1.74% and 27%,inactive,inactive,inactive,inactive,inactive,–,–,–,–
c1ccc(Oc2ccccc2)cc1,inactive,inactive,inactive,–,inactive,inactive,inactive,50.5 µM (active),inactive,inactive,-2.3% and -6.04%,inactive,inactive,inactive,inactive,inactive,–,–,inactive,inactive
O=C1c2ccccc2CCc2ccccc21,inactive,–,inactive,–,inactive,inactive,inactive,inactive,inactive,inactive,-14.3% and 0.842%,inactive,inactive,inactive,inactive,inactive,inactive,inactive,inactive,–
CC(O)CC(C)(C)O (stereo unspecified),inactive,inactive,inactive,inactive,inactive,inactive,inactive,inactive,inactive,inactive,13.3% and 0.19%,inactive,inactive,inactive,inactive,inactive,–,–,–,–
O=C1CCCC1,inactive,inactive,inactive,–,inactive,inactive,inactive,inactive,inactive,inactive,-0.988% and 5.09%,inactive,inactive,inactive,inactive,inactive,inactive,inactive,–,–
O=C(O)c1ccc(C(=O)O)c(C(=O)O)c1,inactive,inactive,–,–,inactive,inactive,inactive,inactive,inactive,inactive,-1.73% and 1.6%,inactive,inactive,inactive,inactive,inactive,inactive,inactive,inactive,inactive
